# PABP polyA inh: PABP poly(A) RNA binding inhibitors, primary screen, biochemical, fluorescence polarization, uHTS | hit rate 1% among 290,000 | calls only at 35 µM | AID 2014, 2009 | Polyadenylate-binding protein 1 (Homo sapiens), P11940;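 further: calls also rest on retests at 20 µM and on dose response follow-up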
# Target sequence (P11940 whole entry, looked up): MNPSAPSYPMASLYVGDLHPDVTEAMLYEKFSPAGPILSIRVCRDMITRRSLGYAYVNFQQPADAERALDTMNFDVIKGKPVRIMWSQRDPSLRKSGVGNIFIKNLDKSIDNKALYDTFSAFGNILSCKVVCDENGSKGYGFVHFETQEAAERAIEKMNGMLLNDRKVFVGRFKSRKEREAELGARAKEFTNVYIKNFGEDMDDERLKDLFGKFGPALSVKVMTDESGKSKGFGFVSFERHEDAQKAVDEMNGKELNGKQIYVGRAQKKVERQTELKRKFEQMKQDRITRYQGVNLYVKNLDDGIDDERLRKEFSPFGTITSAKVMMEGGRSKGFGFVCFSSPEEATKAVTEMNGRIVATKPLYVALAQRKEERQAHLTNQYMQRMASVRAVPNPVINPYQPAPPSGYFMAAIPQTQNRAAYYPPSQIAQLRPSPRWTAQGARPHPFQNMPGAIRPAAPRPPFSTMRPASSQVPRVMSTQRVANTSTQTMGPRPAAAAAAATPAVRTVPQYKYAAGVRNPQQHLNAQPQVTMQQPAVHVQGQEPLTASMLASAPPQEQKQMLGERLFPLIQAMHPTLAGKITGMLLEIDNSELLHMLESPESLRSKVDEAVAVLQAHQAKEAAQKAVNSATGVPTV
# eIF4E-4G inh: eIF4E–eIF4G protein interaction inhibitors, primary screen, biochemical, uHTS, TR-FRET, eIF4GI fragment; inhibition, % at 21.7 µM; Eukaryotic translation initiation factor 4E (Mus musculus) + Eukaryotic translation …; hit rate 0.37% among 220,000; AID 782, 2007; TR-FRET eIF4E-eIF4GI(517-606) binding, 2 h;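 active means inhibition above about 30%, limit read from the data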
# PABP1 MLLE inh: inhibitors of PABP1 MLLE–PAM2 peptide binding, primary screen, biochemical, fluorescence polarization, FITC-PAM2, GST-MLLE. Polyadenylate-binding protein 1 (Homo sapiens), P11940. inhibition, % at 20 µM. hit rate 0.36% among 360,000. AID 588489, 2011; in the data active means inhibition above about 35%, passing the limit was not always enough
# eIF4H inh: human eIF4H binding inhibitors, primary screen, translation initiation inhibitor project, biochemical, uHTS, fluorescence polarization. eIF4H fluorescence polarization binding assay. inhibition, % at 35 µM. hit rate 0.94% among 290,000;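 further: calls also rest on retests at 20 µM and on dose response follow-up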
# A number is an active result; – = inactive; ? = inconclusive; · = no result shown; + = active, no number. Rows were chosen to be rich in hits. Some 1.5% of all compounds tested hit in one or more screens of this group. Unless noted, how the calls were made is not given here.
SMILES,PABP polyA inh,eIF4E-4G inh,PABP1 MLLE inh,eIF4H inh
COc1ccccc1NC(=O)COC(=O)Cn1cnc2c1c(=O)n(C)c(=O)n2C,·,·,–,·
O=c1[nH]c(C(Cl)Cl)nc2sc3c(c12)CCN(Cc1ccccc1)C3,+,–,–,78
CC1(C(=O)NS(=O)(=O)c2cccc(Cl)c2)CCN1C(=O)c1ccccc1 (configuration not stated),·,·,–,·
NC(=O)COc1ccc(/C=N/NS(=O)(=O)c2ccccc2)cc1,+,–,–,–
Cc1cccc(N(C)S(=O)(=O)c2ccc(-c3cc(C)no3)s2)c1,–,·,–,–
O=C(CC(Sc1ccc(Br)cc1)C(=O)O)c1ccc(F)cc1 (configuration not stated),–,·,39,–
COc1ccc(C)cc1S(=O)(=O)N(CC(=O)Nc1cc([N+](=O)[O-])ccc1C)c1ccc(C)c(C)c1,+,–,–,+
C[C@@H]1CCCCO[C@H](CN(C)C(=O)Nc2ccc3c(c2)OCO3)[C@H](C)CN([C@@H](C)CO)C(=O)c2cc(NS(=O)(=O)c3ccc(Cl)cc3)ccc2O1,·,·,–,·
Cc1ccc(C(=O)NCCc2nnc3ccc(SCC(=O)NCc4ccc(F)cc4)nn23)cc1,–,·,–,–
CC(C)CS(=O)(=O)C1=NN2C(=N)/C(=C\c3ccc(OC(=O)c4ccco4)cc3)C(=O)N=C2S1,+,·,–,66
COc1ccc(C(CC(=O)N2CCCC2)c2c(OC)cc(OC)c3c(-c4ccccc4)cc(=O)oc23)cc1 (configuration not stated),–,33.8,–,87.4
CCOC(=O)C(=O)N/N=C/c1ccco1,+,–,–,94
Cn1ccc2c(-c3ccc(C(F)(F)F)cc3)cc3c(c21)C1CCC3C1 (configuration not stated),·,·,–,·
CCCCNC(=O)CN1C(=O)c2cccc(N)c2C1=O,+,–,39.5,84.9
CN(Cc1cnccn1)Cc1c(C(=O)N2CCc3ccccc3C2)nc2ccc(Cl)cn12,–,–,–,–
O=C(COC(=O)c1cncc(Br)c1)Nc1nnc(-c2ccccc2)o1,–,·,–,70
Cc1ccc(OCC(=O)N2CCN(C(=O)c3cccs3)CC2)cc1,+,–,–,+
CC(C)Cc1ccc(CN2C(C)C(=O)N(Cc3cn(Cc4ccco4)nn3)CCS2(=O)=O)cc1 (configuration not stated),·,·,–,·
O=C1NN(c2ccc(Cl)cc2)C(=O)/C1=C\c1ccc(-c2cccc(C(=O)O)c2)o1,–,32,–,–
COCCCNC(=S)N(CCO)Cc1cc2cc3c(cc2[nH]c1=O)OCCO3,–,·,40.5,–
COc1ccc(CNC(=O)C2CCN(c3nnc(N4CCCC4=O)s3)CC2)cc1,+,·,–,90
COc1ccc(NC(=O)c2cccc(S(=O)(=O)N3CCOCC3)c2)cn1,+,–,–,73
O=C(NCC(=O)N1CCN(Cc2ccccc2)CC1)c1ccccc1Cl,·,·,–,·
O=C(Nc1ccccc1F)NC1CCN(Cc2nnnn2Cc2ccc(F)cc2)CC1,–,–,–,–
COC(=O)/C=C1\SC(=NC(=O)c2ccc(C)cc2)NC1=O,–,–,40.1,–
SMILES,PABP polyA inh,eIF4E-4G inh,PABP1 MLLE inh,eIF4H inh
Oc1ccccc1N1CCN(c2ncnc3scc(-c4ccccc4)c23)CC1,–,·,–,–
COc1cc(/C=c2\s/c(=C(/C#N)C(=O)N3CCCC3)n(-c3ccccc3)c2=O)ccc1O,+,–,–,80
Cc1cccnc1C(NC(=O)C1CCN(CCOc2ccc(Cl)cc2Cl)CC1)c1ccc(Cl)cc1 (configuration not stated),·,·,–,·
CC(C)Cn1c(N)c(C(=O)COC(=O)c2cc(C3CC3)nc3ccccc23)c(=O)n(C)c1=O,+,–,·,–
CN1CCN(C(=O)/C=C\C(=O)O)CC1,–,–,–,–
O=C(O)CN1C(=O)/C(=C\c2cc(Br)ccc2OCc2ccc([N+](=O)[O-])cc2)SC1=S,+,·,–,67.9
CCN(CC)CCN1C(=O)C(=O)/C(=C(/O)c2ccc(C)cc2)C1c1cccnc1 (configuration not stated),–,97,–,–
CC(=O)C1=CCC(c2ccc(Br)cc2)N(S(=O)(=O)c2ccc(C)cc2)C1 (configuration not stated),·,·,–,·
O=C(NCCCO)/C(=C/c1ccco1)NC(=O)c1ccc(Br)o1,–,–,–,58
Clc1cccc(C2Nc3cccc4cccc(c34)N2)c1,+,·,–,53
CN(C(=O)CN1C(=O)NC2(CCc3ccccc32)C1=O)C1CCCCC1 (configuration not stated),·,·,–,·
CC(=O)OCC1=C(C(=O)O)N2C(=O)C(NC(=O)c3ccc(F)cc3)C2SC1 (configuration not stated),–,–,–,–

# Screens as filed in PubChem.
